Where “and” joins values, the source holds several entries; their conditions need not be identical. Equal values may be shown once. Compounds without any hit were thinned out: in the full panel of roughly 83,000, 20% have a hit.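 Method: cells in 96-well plates; compound added at one concentration; 48 h incubation; percent growth measured; values under 10 scored active.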 Calls of active or inactive are those of the source.
Each molecule was assayed on CCRF-CEM leukemia (assay: NCI-60 one-dose screen, 48 h (100 = growth as untreated, 0 = no growth, -100 = all killed)). Conditions: 10 µM.
`O=C(O)/C=C\C(=O)Nc1cccc2ccccc12` was tested, and the growth was 50.7% (inactive) and 101% (inactive).
In the case of `NN1CCOC(c2ccccc2)C1` (stereo not drawn), the growth is reported as 99.3% (inactive).
`c1ccc(-c2nc3ccccc3s2)cc1` was tested, and the growth was 101% (inactive).
In the case of `COc1ccc2cc1Oc1ccc(cc1)C[C@H]1c3cc(c(OC)cc3CCN1C)Oc1c(OC)c(OC)cc3c1[C@H](C2)N(C)CC3`, the growth is reported as 3.76% (active).
For `N#CC(C#N)N=Nc1ccc(Cl)cc1`, the growth was 28.6% (inactive).
`O=C1OC(C(O)C(O)CO)C(O)=C1O` (stereo not drawn) was tested, and the growth was 102% (inactive) and 101% (inactive).
`OCC1OC(O)C(O)C(O)C1O` (stereo not drawn) was tested, and the growth was 92.3% (inactive).
In the case of `CC1CCC2(C(=O)O)CCC3(C)C(=CCC4C5(C)CCC(O)C(C)(C)C5CCC43C)C2C1C` (stereo not drawn), the growth is reported as -22.1% (active) and 35.8% (inactive).

From PubChem BioAssay (NCI)
